# PubChem BioAssay
# Several values for one entry are separate records, joined by “and”; a condition that tells them apart may be missing. Equal entries are not always repeated. Activity calls are given as the source filed them. Cut-off read from the data, not from the text of the source, unless noted: active = inhibition above about 80%; inactive = the rest.
# Tests used:
# [1] = LFS_MB_P medulloblastoma growth inhibition, cell-based, chromothripsis tumors, cisplatin or BGB combos (AID 1671449); details: LFS_MB_P medulloblastoma cells;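 note: cells exposed for 96 hours; 0% = vehicle DMSO and 100% = killing by high DMSO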
# [2] = HDN33 neuroblastoma growth inhibition, cell-based, chromothripsis tumors, cisplatin or BGB combos (AID 1671450); details: HDN33 neuroblastoma cells, stronger effect = higher value;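 note: cells exposed to compound for four days; 0% = vehicle DMSO and 100% = cell killing by high DMSO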
# [3] = ICB984 medulloblastoma cell growth inhibition, synergistic combos for chromothripsis tumors, cisplatin or BGB combos (AID 1671451; call rule not given here;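 note: cells exposed for 96 hours before readout; 0% = vehicle DMSO and 100% = killing by high DMSO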); details: ICB984 medulloblastoma cells, drug combinations, stronger effect = higher value
# [4] = LFS_MB_1R medulloblastoma cell growth inhibition, synergistic combos for chromothripsis tumors, cisplatin or BGB combos (AID 1671452); details: LFS_MB_1R medulloblastoma cells, stronger effect = higher value;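 note: cells exposed for 96 hours before readout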
# [5] = HTB85 osteosarcoma cell growth inhibition, synergistic combos for chromothripsis tumors, BGB or cisplatin IC20 combos (AID 1671453); details: HTB85 osteosarcoma cells, drug combinations, stronger effect = higher value;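 note: cells exposed for 96 hours before readout; 0% = vehicle DMSO and 100% = high DMSO killing control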
# [6] = CRL2098 osteosarcoma cell growth inhibition, synergistic combos for chromothripsis tumors, BGB or cisplatin IC20 combos (AID 1671454); details: CRL2098 osteosarcoma cells, drug combinations, stronger effect = higher value;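 note: cells exposed for 96 h before readout; 0% = vehicle DMSO and 100% = killing by high DMSO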
# [7] = HD-MB03 medulloblastoma cell growth inhibition, synergistic combos for chromothripsis tumors, BGB or cisplatin IC20 combos (AID 1671455; in the data active = inhibition above about 83%;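 note: 0% = vehicle DMSO and 100% = high DMSO as cytotoxic control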); details: HD-MB03 medulloblastoma cells, stronger effect = higher value
# [8] = UWB1.289 ovarian carcinoma cell growth inhibition, synergistic combos for chromothripsis tumors, BGB or cisplatin combos (AID 1671456); details: UWB1.289 ovarian carcinoma cells, stronger effect = higher value;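 note: cells exposed to compound for four days; 0% = vehicle DMSO and 100% = killing by high DMSO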
# [9] = LFS_MB_2R medulloblastoma cell growth inhibition, synergistic combos for chromothripsis tumors, cisplatin combos (AID 1671457); details: LFS_MB_2R medulloblastoma cells, stronger effect = higher value;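 note: cells exposed to compound for four days before readout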
# [10] = MDA-MB-436 breast carcinoma cell growth inhibition, synergistic combos for chromothripsis tumors, BGB or cisplatin combos (AID 1671458; call rule not given here;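 note: cells exposed for 96 hours; 0% = vehicle DMSO and 100% = killing by high DMSO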); details: MDA-MB-436 breast carcinoma growth inhibition, drug combinations, stronger effect = higher value
# [11] = UWB1.289_BRCA1 ovarian cancer growth, cell-based, BGB or cisplatin combinations (AID 1671459); details: UWB1.289 BRCA1 ovarian carcinoma, drug combinations, stronger effect = higher value
# [12] = human astrocyte viability loss, single and combined drugs, cytotoxicity control for chromothriptic childhood tumor combination screen, cell-based, BGB or cisplatin IC20 combos (AID 1671460); details: Human astrocytes, drug combinations, stronger effect = higher value;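 note: cells exposed to compounds for 96 hours before viability readout; 0% = vehicle and 100% = killing control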
# [13] = growth inhibition of BT084 medulloblastoma cells, cell-based, ICGC_MB145, cisplatin and BGB IC40 combos (AID 1671461); details: drug combinations, stronger effect = higher value;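 note: cells exposed to drugs for 96 hours; 0% = vehicle DMSO and 100% = high DMSO full killing control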
# [14] = growth inhibition of RCMB18 medulloblastoma cells, cell-based, cisplatin and BGB IC40 combos (AID 1671462); details: stronger effect = higher value;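 note: cells exposed to compound for four days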
# [15] = growth inhibition of CRL1545 osteosarcoma cells, cell-based, cisplatin and BGB IC20 combos (AID 1671464); details: stronger effect = higher value;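 note: cells exposed to compound for 96 hours before readout; 0% = vehicle DMSO and 100% = high DMSO killing control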
# [16] = at 0.5 µM, stronger effect = higher value
# [17] = measured here: combination with BGB IC20, at 0.005 µM
# [18] = measured here: combination with BGB IC40, at 0.005 µM
# [19] = measured here: combination with BGB IC40, at 0.05 µM
# [20] = measured here: combination with cisplatin, at 0.5 µM, stronger effect = higher value
# [21] = measured here: combination with cisplatin, at 5 µM, stronger effect = higher value
# [22] = measured here: with BGB IC20 combination, at 0.5 µM
# [23] = measured here: with cisplatin IC20 combination, at 0.5 µM
# [24] = measured here: 5 uM single agent, at 5 µM
# [25] = measured here: combination with cisplatin, at 0.5 µM
# [26] = measured here: combination with cisplatin, at 5 µM
# [27] = measured here: with BGB IC20, at 0.5 µM
# [28] = measured here: with BGB IC20, at 5 µM
# [29] = measured here: with cisplatin IC20, at 0.5 µM
# [30] = measured here: with cisplatin IC20, at 5 µM
# [31] = measured here: combination with BGB at IC20, at 0.5 µM
# [32] = measured here: combination with cisplatin at IC20, at 0.5 µM
# [33] = measured here: combo with BGB at IC20, at 0.5 µM
# [34] = measured here: combo with cisplatin at IC20, at 0.5 µM
# [35] = measured here: inhibition with BGB combination, at 0.05 µM
# [36] = measured here: inhibition with cisplatin combination, at 0.05 µM
# [37] = measured here: BGB combination, at 0.5 µM
# [38] = measured here: BGB combination, at 5 µM
# [39] = measured here: cisplatin combination, at 0.5 µM
# [40] = measured here: cisplatin combination, at 5 µM
# [41] = BGB combination, concentration series, at 5 µM
# [42] = cisplatin combination, concentration series, at 5 µM
# [43] = measured here: combo with BGB IC20, at 0.5 µM
# [44] = measured here: combo with cisplatin IC20, at 0.5 µM
# [45] = cisplatin combination, at 0.5 µM
# [46] = measured here: BGB IC40 combination 0.05 uM, at 0.05 µM
# [47] = measured here: BGB IC40 combination, at 0.05 µM
structure (smiles),measurement,setting,value
Nc1cc(F)ccc1NC(=O)/C=C/c1cnn(C/C=C/c2ccccc2)c1,inhibition,[1]; [16],19.7% (inactive) and -29.8% (inactive)
same,inhibition,[1]; [17],-27.4% and -4.91%
same,inhibition,[1]; [18],89.6% and -23%
same,inhibition,[1]; [19],10.4% and 0.325%
same,inhibition,[1]; [20],-17.2% and -44.8%
same,inhibition,[1]; [21],-14.4% and -23.8%
same,inhibition,"[2]; BGB combo, at 5 µM",-55.4% and -3.94%
same,inhibition,[2]; at 0.5 µM,-46.1% (inactive) and -1.14% (inactive)
same,inhibition,"[2]; cisplatin combo, at 5 µM",-62.1% and 12.2%
same,inhibition,[2]; [22],-50.1% and 0.078%
same,inhibition,[2]; [23],-34.6% and -2.05%
same,inhibition,"[2]; single agent, at 5 µM",-50.8% and -2.21%
same,inhibition,"[3]; BGB IC20 combo, at 0.005 µM",-16.5% and -7.2%
same,inhibition,"[3]; BGB IC40 combo, at 0.005 µM",-16% and 5.39%
same,inhibition,"[3]; BGB IC40 combo, at 0.05 µM",-9.88% and 2.13%
same,inhibition,[3]; at 0.5 µM,-33.8% (inactive) and -9.71% (inactive)
same,inhibition,"[3]; cisplatin combo, at 0.05 µM",-15.5% and -1.74%
same,inhibition,"[3]; cisplatin combo, at 0.5 µM",-45.9% and -17.3%
same,inhibition,"[3]; cisplatin combo, at 5 µM",-20.4% and -41.2%
same,inhibition,[3]; [24],-25.9% and -12.4%
same,inhibition,[4]; at 0.5 µM,-30.2% (inactive) and -13.5% (inactive)
same,inhibition,[4]; [19],-20% and -25.7%
same,inhibition,[4]; [25],-51.6% and -12%
same,inhibition,[4]; [26],-19.1% and 0.402%
same,inhibition,[5]; at 0.5 µM,-30% (inactive) and 0.99% (inactive)
same,inhibition,[5]; [27],-21.5% and 1.42%
same,inhibition,[5]; [28],-17.1% and -19.7%
same,inhibition,[5]; [29],-35.4% and -2.87%
same,inhibition,[5]; [30],19.9% and 1.46%
same,inhibition,"[5]; single agent, at 5 µM",-33.7% and -0.677%
same,inhibition,[6]; at 0.5 µM,-90.2% (inactive) and -24% (inactive)
same,inhibition,[6]; [31],-110% and -20.4%
same,inhibition,[6]; [32],-83.6% and -21.7%
same,inhibition,[7]; at 0.5 µM,-17.4% (inactive) and -5.34% (inactive)
same,inhibition,[7]; [33],-11.2% and -7.19%
same,inhibition,[7]; [34],-20.1% and 0.566%
same,inhibition,[8]; at 0.5 µM,-10.9% (inactive) and -4.29% (inactive)
same,inhibition,[8]; [35],-7.43% and -5.9%
same,inhibition,[8]; [36],-31.6% and -3.68%
same,inhibition,[9]; at 0.5 µM,-20.7% (inactive) and -11.8% (inactive)
same,inhibition,[9]; [25],-25.8% and -7.04%
same,inhibition,[9]; [26],-6.14% and -2.99%
same,inhibition,[10]; at 0.5 µM,-30.9% (inactive) and -9.97% (inactive)
same,inhibition,[10]; [37],-13.1%
same,inhibition,[10]; [38],-3.22% and -1.12%
same,inhibition,[10]; [39],-59.9% and -6.82%
same,inhibition,[10]; [40],8% and 15.6%
same,inhibition,[11]; [41],-29.7% and 12%
same,inhibition,[11]; at 0.5 µM,-22.5% (inactive) and -3.56% (inactive)
same,inhibition,[11]; [42],-4.42% and 12.4%
same,inhibition,[12]; at 0.5 µM,2.29% (inactive) and 8.32% (inactive)
same,inhibition,[12]; [43],16.9% and 12.5%
same,inhibition,[12]; [44],-7.65% and 10.5%
same,inhibition,[13]; at 0.5 µM,-9.17% (inactive) and 0.933% (inactive)
same,inhibition,[13]; [45],-6.82% and -1.46%
same,inhibition,"[13]; cisplatin combination, at 5 µM",-105% and 25.2%
same,inhibition,[13]; [46],-19.8% and -24.1%
same,inhibition,"[13]; single agent, at 5 µM",-7.33% and 11.8%
same,inhibition,[14]; at 0.5 µM,2.62% (inactive) and -10.6% (inactive)
same,inhibition,"[14]; cisplatin combo, at 5 µM",-19.2% and 26.8%
same,inhibition,[14]; [47],-14.2% and 7.18%
same,inhibition,[14]; [25],9.23% and 6.5%
same,inhibition,"[14]; single agent, at 5 µM",5.68% and -6.78%
same,inhibition,[15]; at 0.5 µM,-28.2% (inactive) and -6.93% (inactive)
same,inhibition,[15]; [22],-50.8% and -4.55%
same,inhibition,[15]; [23],-18.7% and -8.13%
same,inhibition,"[15]; single agent, at 0.05 µM",-48.6% and -13.2%
same,inhibition,"[15]; single agent, at 5 µM",23.9% and 22.7%
C#CCC(CCCCCC)C(=O)O (stereo unspecified),inhibition,[1]; [16],5.69% (inactive)
same,inhibition,[1]; [17],3.1%
same,inhibition,[1]; [18],30.2%
same,inhibition,[1]; [19],36.1%
same,inhibition,[1]; [20],3.27%
same,inhibition,[1]; [21],-9.45%
same,inhibition,"[2]; BGB combo, at 5 µM",13.8%
same,inhibition,[2]; at 0.5 µM,8.32% (inactive)
same,inhibition,"[2]; cisplatin combo, at 5 µM",-0.039%
same,inhibition,[2]; [22],10.2%
same,inhibition,[2]; [23],-1.96%
same,inhibition,"[2]; single agent, at 5 µM",-0.563%
same,inhibition,"[3]; BGB IC20 combo, at 0.005 µM",-2.69%
same,inhibition,"[3]; BGB IC40 combo, at 0.005 µM",-16%
same,inhibition,"[3]; BGB IC40 combo, at 0.05 µM",-11.6%
same,inhibition,[3]; at 0.5 µM,-6.37% (inactive)
same,inhibition,"[3]; cisplatin combo, at 0.05 µM",-16%
same,inhibition,"[3]; cisplatin combo, at 0.5 µM",-14.1%
same,inhibition,"[3]; cisplatin combo, at 5 µM",-27.6%
same,inhibition,[3]; [24],-4.43%
same,inhibition,[4]; at 0.5 µM,3.82% (inactive)
same,inhibition,[4]; [19],-10%
same,inhibition,[4]; [25],-6.41%
same,inhibition,[4]; [26],2.32%
same,inhibition,[5]; at 0.5 µM,6.28% (inactive)
same,inhibition,[5]; [27],4.58%
same,inhibition,[5]; [28],-11%
same,inhibition,[5]; [29],-9.52%
same,inhibition,[5]; [30],-7.57%
same,inhibition,"[5]; single agent, at 5 µM",22.7%
same,inhibition,[6]; at 0.5 µM,2.92% (inactive)
same,inhibition,[6]; [31],26.1%
same,inhibition,[6]; [32],6.9%
same,inhibition,[7]; at 0.5 µM,3.15% (inactive)
same,inhibition,[7]; [33],0.099%
same,inhibition,[7]; [34],2.13%
same,inhibition,[8]; at 0.5 µM,4.47% (inactive)
same,inhibition,[8]; [35],5.84%
same,inhibition,[8]; [36],2.18%
same,inhibition,[9]; at 0.5 µM,-4.49% (inactive)
same,inhibition,[9]; [25],5.98%
same,inhibition,[9]; [26],6.31%
same,inhibition,[10]; at 0.5 µM,-1.28% (inactive)
same,inhibition,[10]; [37],-4.71%
same,inhibition,[10]; [38],-7.63%
same,inhibition,[10]; [39],-0.109%
same,inhibition,[10]; [40],-1.88%
same,inhibition,[11]; [41],-4.85%
same,inhibition,[11]; at 0.5 µM,3.74% (inactive)
same,inhibition,[11]; [42],16.5%
same,inhibition,[12]; at 0.5 µM,6.72% (inactive)
same,inhibition,[12]; [43],20.5%
same,inhibition,[12]; [44],9.45%
same,inhibition,[13]; at 0.5 µM,8.59% (inactive)
same,inhibition,[13]; [45],9.78%
same,inhibition,"[13]; cisplatin combination, at 5 µM",1.82%
same,inhibition,[13]; [46],2.2%
same,inhibition,"[13]; single agent, at 5 µM",14.4%
same,inhibition,[14]; at 0.5 µM,-5.37% (inactive)
same,inhibition,"[14]; cisplatin combo, at 5 µM",23.5%
same,inhibition,[14]; [47],5.44%
same,inhibition,[14]; [25],22%
same,inhibition,"[14]; single agent, at 5 µM",-15.4%
same,inhibition,[15]; at 0.5 µM,-23% (inactive)
same,inhibition,[15]; [22],-43.7%
same,inhibition,[15]; [23],-12.7%
same,inhibition,"[15]; single agent, at 0.05 µM",0.433%
same,inhibition,"[15]; single agent, at 5 µM",16.3%
